Data from PubChem BioAssay.
Calls of active or inactive are those of the source.

Columns and labels:
[1] = binders of probe aFSTL3 on microarray, primary screen, stem cell growth factor project, biochemical, small-molecule microarray, fluorescence 635/667 (AID 1064); details: higher = more signal;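 further: measures binding of the biotinylated anti-FSTL3 antibody to printed compounds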
[2] = binders from COS7 lysate, DM2A8 probe, primary screen, torsin A project, cell lysate, small-molecule microarray, fluorescence 635/667 (AID 1065); details: higher = more signal, COS7 lysate expressing mutant human TOR1A
[3] = binders of probe aFGF2 on microarray, primary screen, stem cell growth factor project, biochemical, small-molecule microarray, fluorescence 635/667 (AID 1067); details: higher = more signal;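 further: measures binding of biotinylated aFGF2 protein to printed compounds on slides; z-score merges feature fluorescence and signal-to-noise across triplicate slides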
[4] = binders of probe aFGF10 on microarray, primary screen, stem cell growth factor project, biochemical, small-molecule microarray, fluorescence 635/667 (AID 1071); details: higher = more signal;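 further: score merges 667 nm spot intensity and signal to noise from triplicate slides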
[5] = biological target: Neurogenic locus notch homolog protein 2 (Homo sapiens) (UniProt Q04721); test: Notch2 binders on small-molecule microarrays, primary screen, biochemical, small-molecule microarray, 635 nm fluorescence, stem cell growth factors (AID 1073); details: Notch2 binding, higher = more signal
Chain of Neurogenic locus notch homolog protein 2 (Homo sapiens) (Q04721 whole entry, looked up, canonical isoform): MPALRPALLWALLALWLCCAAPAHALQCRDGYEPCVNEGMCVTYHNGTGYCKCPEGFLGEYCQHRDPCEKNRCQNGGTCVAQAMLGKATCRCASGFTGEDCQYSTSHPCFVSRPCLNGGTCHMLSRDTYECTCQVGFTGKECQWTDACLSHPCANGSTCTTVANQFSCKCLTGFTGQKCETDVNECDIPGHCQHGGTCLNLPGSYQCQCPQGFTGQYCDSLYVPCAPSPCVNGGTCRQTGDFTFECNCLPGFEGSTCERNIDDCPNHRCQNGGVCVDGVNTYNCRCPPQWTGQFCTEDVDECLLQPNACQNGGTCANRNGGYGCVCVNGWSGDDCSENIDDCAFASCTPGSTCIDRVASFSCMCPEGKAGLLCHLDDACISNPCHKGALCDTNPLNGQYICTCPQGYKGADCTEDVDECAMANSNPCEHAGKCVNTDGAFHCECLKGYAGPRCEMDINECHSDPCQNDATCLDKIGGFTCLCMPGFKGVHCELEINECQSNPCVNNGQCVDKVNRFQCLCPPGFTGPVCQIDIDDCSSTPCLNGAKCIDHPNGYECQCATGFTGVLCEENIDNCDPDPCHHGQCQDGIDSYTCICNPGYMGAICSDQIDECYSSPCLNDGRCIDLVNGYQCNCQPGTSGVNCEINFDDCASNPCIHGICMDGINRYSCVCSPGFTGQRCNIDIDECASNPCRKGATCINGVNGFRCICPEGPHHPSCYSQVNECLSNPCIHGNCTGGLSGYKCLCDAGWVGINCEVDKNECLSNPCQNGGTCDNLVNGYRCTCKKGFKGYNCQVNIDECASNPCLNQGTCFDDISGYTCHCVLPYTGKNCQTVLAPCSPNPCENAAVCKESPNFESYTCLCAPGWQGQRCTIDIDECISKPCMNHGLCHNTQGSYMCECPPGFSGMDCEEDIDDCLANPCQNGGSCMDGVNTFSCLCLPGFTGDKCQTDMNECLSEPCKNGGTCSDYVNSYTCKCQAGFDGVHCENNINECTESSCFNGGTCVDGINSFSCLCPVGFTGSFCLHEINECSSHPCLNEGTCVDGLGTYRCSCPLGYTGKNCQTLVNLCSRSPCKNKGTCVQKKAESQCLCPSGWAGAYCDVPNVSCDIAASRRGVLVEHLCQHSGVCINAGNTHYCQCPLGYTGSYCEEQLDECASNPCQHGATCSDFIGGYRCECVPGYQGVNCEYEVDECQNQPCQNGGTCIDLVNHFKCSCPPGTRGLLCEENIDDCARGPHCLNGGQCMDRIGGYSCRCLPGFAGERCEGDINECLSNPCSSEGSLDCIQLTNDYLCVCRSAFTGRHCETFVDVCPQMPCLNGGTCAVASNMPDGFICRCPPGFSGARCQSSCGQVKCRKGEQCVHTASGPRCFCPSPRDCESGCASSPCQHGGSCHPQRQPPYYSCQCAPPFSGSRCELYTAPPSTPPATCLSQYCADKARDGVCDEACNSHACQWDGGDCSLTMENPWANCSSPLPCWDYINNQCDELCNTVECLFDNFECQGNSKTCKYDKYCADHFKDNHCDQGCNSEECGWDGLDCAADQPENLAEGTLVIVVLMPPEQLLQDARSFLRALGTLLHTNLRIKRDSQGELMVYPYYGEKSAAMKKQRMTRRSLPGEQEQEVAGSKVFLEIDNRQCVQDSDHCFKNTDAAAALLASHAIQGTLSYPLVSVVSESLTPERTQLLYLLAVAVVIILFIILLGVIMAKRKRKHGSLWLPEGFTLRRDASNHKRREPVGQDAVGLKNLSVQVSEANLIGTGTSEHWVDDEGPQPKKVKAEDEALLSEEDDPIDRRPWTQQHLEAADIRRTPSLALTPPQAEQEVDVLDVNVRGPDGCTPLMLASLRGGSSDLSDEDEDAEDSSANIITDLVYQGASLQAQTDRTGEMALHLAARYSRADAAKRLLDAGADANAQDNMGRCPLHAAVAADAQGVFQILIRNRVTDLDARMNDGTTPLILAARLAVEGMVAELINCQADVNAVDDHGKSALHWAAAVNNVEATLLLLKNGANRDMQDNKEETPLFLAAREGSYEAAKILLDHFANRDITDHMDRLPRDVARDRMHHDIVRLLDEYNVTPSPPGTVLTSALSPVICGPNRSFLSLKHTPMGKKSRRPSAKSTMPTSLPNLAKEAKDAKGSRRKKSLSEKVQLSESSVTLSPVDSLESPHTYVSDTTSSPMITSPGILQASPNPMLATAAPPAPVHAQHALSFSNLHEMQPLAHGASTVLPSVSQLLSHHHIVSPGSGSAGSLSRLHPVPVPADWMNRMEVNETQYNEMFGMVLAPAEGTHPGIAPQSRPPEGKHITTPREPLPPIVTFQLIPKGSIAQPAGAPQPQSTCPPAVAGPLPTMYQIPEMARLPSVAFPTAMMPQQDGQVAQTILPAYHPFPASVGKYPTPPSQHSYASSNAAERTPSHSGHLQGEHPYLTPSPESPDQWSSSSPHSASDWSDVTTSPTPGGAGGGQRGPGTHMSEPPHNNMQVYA

[6] = biological target: Pro-neuregulin-1, membrane-bound isoform (Homo sapiens) (UniProt Q02297); test: NRG1 binders on small-molecule microarrays, primary screen, psychiatric disease protein project, biochemical, small-molecule microarray, fluorescence 635/667 (AID 1075); details: NRG1 binding, 635 nm fluorescence, higher = more signal;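 further: score combines 667 nm spot fluorescence with signal to noise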
Chain of Pro-neuregulin-1, membrane-bound isoform (Homo sapiens) (Q02297 whole entry, looked up, the tested form may be a part, canonical isoform): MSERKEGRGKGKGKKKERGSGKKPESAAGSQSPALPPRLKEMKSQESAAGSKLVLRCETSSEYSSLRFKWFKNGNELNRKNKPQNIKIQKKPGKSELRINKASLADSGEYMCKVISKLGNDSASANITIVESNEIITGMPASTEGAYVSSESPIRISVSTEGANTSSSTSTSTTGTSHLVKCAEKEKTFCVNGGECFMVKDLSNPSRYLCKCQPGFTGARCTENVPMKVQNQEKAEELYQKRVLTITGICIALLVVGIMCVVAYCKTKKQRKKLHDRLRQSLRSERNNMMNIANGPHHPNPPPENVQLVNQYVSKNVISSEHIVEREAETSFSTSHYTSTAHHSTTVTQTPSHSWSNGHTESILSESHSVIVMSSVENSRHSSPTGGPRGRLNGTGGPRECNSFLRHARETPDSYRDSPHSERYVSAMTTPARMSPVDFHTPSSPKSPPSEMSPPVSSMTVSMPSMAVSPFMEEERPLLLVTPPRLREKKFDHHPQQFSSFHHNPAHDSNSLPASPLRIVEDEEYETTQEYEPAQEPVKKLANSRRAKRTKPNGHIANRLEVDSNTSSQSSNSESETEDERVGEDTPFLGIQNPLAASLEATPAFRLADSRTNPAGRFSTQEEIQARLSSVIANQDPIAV

[7] = tested on: Neuregulin-1 EGF-like domain; test: binders of neuregulin-1 EGF-like domain, primary screen, biochemical, small-molecule microarray, 635 nm fluorescence (AID 1081); details: small-molecule microarray binding, higher = more signal;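 further: binding of the protein to compounds printed on small-molecule microarray slides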
[8] = FRG1 promoter luciferase signal modulators, primary screen, FRG1 inhibition for FSHD, cell-based, C2C12 myotubes, firefly/Renilla luciferase, luminescence (AID 1084); details: higher = more signal, called active from +8 up or from −8 down
[9] = binders of probe aFST on microarray, primary screen, stem cell growth factor project, biochemical, small-molecule microarray, fluorescence 635/667 (AID 1086); details: higher = more signal;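 further: score merges 667 nm fluorescence with signal-to-noise of each printed compound spot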
[10] = binders of probe aHhip on microarray, primary screen, stem cell growth factor project, biochemical, small-molecule microarray, fluorescence 635/667 (AID 1087); details: higher = more signal;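 further: score merges spot fluorescence at 667nm with spot signal to noise ratio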

Row | SMILES | composite z-score [1] | composite z-score [2] | composite z-score [3] | composite z-score [4] | composite z-score [5] | composite z-score [6] | composite z-score [7] | z-score [8] | composite z-score [9] | composite z-score [10]
1 | [N-]=[N+]=NCc1ccccc1[C@@H]1OC(c2ccc(OCCCO)cc2)=N[C@]1(Cc1ccccc1N=[N+]=[N-])C(=O)O | 0.535 | 0.326 | 0.294 | 1.14 | 1.55 | 1.89 | 1.3 | 1.22 (inactive) | 1.28 | 0.455
2 | COCCOC(=O)N1C(=O)[C@@]2(c3cc(C#CC4(O)CCCCCC4)ccc31)[C@H](c1ccc(O)cc1)N1[C@H](c3ccccc3)[C@H](c3ccccc3)OC(=O)[C@H]1[C@@H]2C(=O)N1CCCCCCC1 | 2.85 | 0.567 | 0.0059 | 0.83 | 0.547 | 0.903 | 1.15 | -0.0559 (inactive) | 2.06 | 1.39
3 | N#Cc1ccc(C(O)C2C=CC3C(=O)NC(=O)C3N2Nc2ccc(Cl)cc2Cl)cc1 (stereo not given) | -0.0161 | -0.0803 | -0.101 | 0.116 | 1.45 | 1.82 | 0.649 | 1.79 (inactive) | 0.119 | -0.146
4 | C=C(CCCC)C(=O)CC[C@@H](OC(=O)c1ccccc1-c1ccccc1C(=O)O)c1ccccc1OCCO | -0.173 | 0.222 | -0.0566 | 0.803 | -0.0697 | -0.0918 | 0.0551 | -0.39 (inactive) | -0.501 | 0.0373
5 | O=C(N1CCOCC1)[C@@]1(Cc2ccccc2)COC(c2ccc(OCCCO)cc2)=N1 | 1.06 | 0.615 | 0.0094 | 0.64 | 0.763 | 1.49 | 1.06 | -1.28 (inactive) | 0.48 | 0.264
6 | COCCOC(=O)N1C(=O)[C@@]2(c3cc(C#CCCO)ccc31)[C@H](c1ccccc1OCCO)N1[C@H](c3ccccc3)[C@H](c3ccccc3)OC(=O)[C@H]1[C@@H]2C(N)=O | -0.455 | -0.0702 | -0.0723 | 0.758 | 1.3 | 1.55 | 1.22 | -1.9 (inactive) | 0.806 | -0.0645
7 | COC(=O)[C@H](Cc1ccc(O)cc1)N[C@@H](/C=C/C1CC1)[C@H](O)Cc1ccccc1 | -0.262 | 0.396 | -0.187 | 0.154 | 0.023 | -0.721 | -0.776 | -0.269 (inactive) | -0.437 | -0.0994
8 | [N-]=[N+]=Nc1ccccc1C[C@@]1(C(=O)NCC(O)CO)N=C(c2ccc(OCCCO)cc2)O[C@@H]1c1ccccc1 (stereo not given in full) | 0.134 | -0.243 | -0.073 | 0.165 | 0.513 | 0.706 | 1.1 | -2.46 (inactive) | 0.146 | -0.0994
9 | CC1CC/C=C\[C@H]2OC34C=CCN(c5ccc(Cl)cc5)C(=O)[C@H]3N(CCCCCCO)C(=O)[C@]4(C)C2C(=O)O1 (stereo not given in full) | -0.147 | -0.965 | -0.176 | -0.219 | -0.705 | 0.639 | 1.52 | 0.975 (inactive) | -0.56 | -0.204
10 | O=C1N(Cc2ccccc2)c2ccccc2C[C@@]12COC(c1ccc(OCCCO)cc1)=N2 | 0.689 | 0.445 | -0.0592 | 0.979 | 0.984 | 1 | 1.23 | -1.14 (inactive) | 0.361 | -0.0237
11 | CN(C)CCCCNC(=O)[C@H]1C[C@H]2C(=O)N3CCC[C@H]3C(=O)N2[C@H]1c1cccc(OCCO)c1 | 0.429 | 0.76 | -0.0386 | 0.0348 | -0.182 | 1.94 | 1.28 | 3.81 (inactive) | 0.081 | 0.565
12 | C=C(COC)/C(=C/C[C@H](OC(C)=O)c1ccccc1OCCO)c1cc(C(=O)OC)ccc1OC | -0.398 | 0.275 | -0.0948 | 1.05 | -0.738 | 0.727 | 1.28 | 0.181 (inactive) | 0.318 | -0.0003
13 | O=C(NCc1ccccc1)[C@@H]1c2ccccc2C(=O)N(Cc2cc(C(F)(F)F)cc(C(F)(F)F)c2)[C@H]1c1ccc(CO)cc1 | -0.501 | 1.62 | -0.118 | 0.409 | 0.685 | 0.71 | 1.27 | -0.354 (inactive) | 0.423 | 0.0505
14 | CC(C)NC(=O)[C@@H]1c2ccccc2C(=O)N(Cc2ccccc2C(F)(F)F)[C@H]1c1ccc(CO)cc1 | -0.804 | 0.313 | 0.0553 | -0.0635 | -0.409 | -0.774 | 0.837 | -1.26 (inactive) | 0.618 | -0.668
15 | CC1CC/C=C\[C@H]2OC34C=CCN(Cn5nnc6ccccc65)C(=O)[C@H]3N(CCCCCCO)C(=O)[C@@H]4C2C(=O)O1 (stereo not given in full) | 0.372 | -1.11 | -0.176 | -0.539 | -0.964 | 2.14 | 1.59 | -0.863 (inactive) | -0.541 | -0.169
16 | O=C1O[C@@H](c2ccccc2)[C@@H](c2ccccc2)N2[C@@H](c3ccc(OCCO)cc3)[C@]3(C(=O)Nc4ccc(C#CC5(O)CCCCCC5)cc43)[C@@H](C(=O)Nc3nc4ccccc4s3)[C@H]12 | -0.017 | 1.17 | 0.0649 | 0.517 | 1.46 | 1.51 | 1.24 | 2.48 (inactive) | 0.397 | 0.113
17 | CC1CC/C=C\[C@H]2OC34C=CCN(c5ccc6ccccc6c5)C(=O)[C@H]3N(C(C)CO)C(=O)[C@@H]4C2C(=O)O1 (stereo not given in full) | 0.018 | -1.51 | -0.178 | -0.489 | -0.858 | -0.318 | -0.0133 | 1.14 (inactive) | -0.187 | -0.0994
18 | CCOC(=O)c1cn(C[C@H](Cc2ccccc2)NC(=O)N[C@H](CO)CCc2oc(C(C)=O)c(C(=O)OC)c2C(=O)OC)nn1 | -0.562 | -0.0438 | -0.101 | 1.09 | 1.47 | 0.553 | 1.39 | 0.872 (inactive) | 0.863 | -0.0383
19 | COC(=O)[C@]1(CCC(=O)OC(C)(C)C)N=C(c2ccc(OCCCO)cc2)O[C@@H]1c1ccccc1N=[N+]=[N-] | 0.375 | -0.135 | -0.132 | 0.171 | 0.552 | 0.623 | 0.908 | 2.96 (inactive) | 0.219 | -0.484
20 | C=CCOC(=O)[C@@H]1[C@H]2C(=O)O[C@H](c3ccccc3)[C@H](c3ccccc3)N2[C@H](c2ccc(OCCOC(=O)[C@H]3C[C@H]4C(=O)N[C@@H](CCCCN(C)C)C(=O)N4[C@H]3c3ccc(O)cc3)cc2)[C@@]12C(=O)Nc1ccc(I)cc12 | -0.139 | 1.43 | -0.0583 | 0.454 | -0.0871 | 0.655 | 1.33 | 0.921 (inactive) | 0.166 | 0.0373
21 | CCCC=C(CCC)[C@@H](NC(=O)OCC(C)C)c1ccc(C(=O)OC)cc1 | -0.443 | 0.477 | -0.0596 | 0.161 | 0.638 | 0.224 | 0.362 | -0.705 (inactive) | 0.107 | 2.35
22 | CCOC(=O)C[C@H]1[C@H](OC(=O)c2ccccc2-c2ccccc2)[C@@H](NC(=O)C2CCCCC2)c2cc(OCCCO)ccc2N1C(=O)c1ccc2ccccc2n1 | -0.484 | 0.0817 | -0.0594 | 0.53 | 0.813 | 0.388 | 0.825 | 0.396 (inactive) | 0.512 | -0.0296
